Several values for one entry are separate records, joined by “and”; a condition that tells them apart may be missing. Identical values can stand only once.
Legend:
Type in all cases: functional
Plasmodium falciparum [1] = assay: GSK_TCMDC: Inhibition of Plasmodium falciparum 3D7 in whole red blood cells, using parasite LDH activity as an index of growth. Test compounds present at 2uM
Plasmodium falciparum [2] = assay: GSK_TCMDC: Inhibition of Plasmodium falciparum Dd2 in whole red blood cells, using parasite LDH activity as an index of growth. Test compounds present at 2uM
HepG2 = assay: GSK_TCMDC: Percent inhibition of human HepG2 cell line. Test compounds present at 10uM.

Structure (SMILES) | Inhibition (Plasmodium falciparum [1]) | Inhibition (Plasmodium falciparum [2]) [%] | Inhibition (HepG2) [%]
Cc1ccc(-n2c(=O)c3cccnc3n2CC(=O)Nc2cccc(C)c2C)cc1 | 96% | 20 | 9
CC(=O)c1c(CC(=O)O)c2ccccc2n1O | 98% | 0 | 16
COc1ccc(-c2cccc(CNC3CCN(CC4Cn5c(=O)ccc6ccc(F)c4c65)CC3)c2)cc1.O=C(O)C(F)(F)F (configuration not stated) | 100% | 74 | 22
c1cncc(-c2cc(N3CCCCC3)nc(-c3ccncc3)n2)c1 | 99% | 46 | 18
O=C1Nc2cccc3c2C1(CCCCN1CCC(c2cc4ccncc4[nH]2)CC1)CCC3 (configuration not stated) | 99% and 97% | 0 | 0
N#Cc1ccc(C(=O)Nc2cc(-c3cccc(O)c3)cc3[nH]ncc23)cc1 | 90% | 79 | 15
Clc1ccc2c(NCCc3ccccn3)ccnc2c1 | 92% | 72 | 13
CN(C)CCNCc1ccc(-c2cccc(-c3nc4ccccc4[nH]3)c2)cc1.O=C(O)C(F)(F)F | 100% | 63 | 31
C=CCc1cc(SC)ccc1Oc1ccc(N)cc1.Cl | 96% | 2 | 12
CCOc1ccccc1NC(=O)C(Sc1nc(C)cc(C)c1C#N)c1ccccc1 (configuration not stated) | 99% | 98 | 0
COc1cc(NC(=O)/C=C/c2ccccc2OC(F)(F)F)cc(OCCN2CCCCC2)c1.O=C(O)C(=O)O | 96% | 6 | 25
CC1(C)NC(N)=NC(=N)N1OCc1cc(Cl)cc2c1OCOC2.Cl | 95% | 64 | 65
COc1ccccc1-c1[nH]c2ccccc2c1CN1CCC(c2c(C)cccc2C)CC1 | 96% | 13 | 49
CC(=O)/N=C1\N=C(NC(C)=O)NC(C)(C)N1OCCCOc1ccc(Cl)c(Cl)c1 | 96% | 94 | 65
Clc1ccc(-c2csc3ncnc(Cl)c23)cc1 | 94% | 95 | 0
COc1ccc2nccc([C@@H](O)CN3CCC(NC(=O)c4ccc(Cl)c(Cl)c4)CC3)c2c1 | 96% | 57 | 21
Br.CC1(C)NC(N)=NC(=N)N1OCC1CCCCC1 | 94% | 97 | 67
Cc1ccc(CNC(=O)[C@H](CCCN)Nc2nc(Nc3ccccc3)ncc2C)cc1.O=C(O)C(F)(F)F | 97% | 0 | 0
CCN(CC)/C(=N/C(=N)Nc1ccc(Cl)c(Cl)c1)NCCCCCCN/C(=N\C(=N)Nc1ccc(Cl)c(Cl)c1)N(CC)CC | 94% | 90 | 1
COc1ccc(-c2ccccc2CNC2Cc3ccccc3C2)cc1S(=O)(=O)NCCN1CCCC1.O=C(O)C(F)(F)F | 96% | 47 | 18
Nc1ncc(-c2cccc(CCN3CCOCC3)c2)cc1-c1nc2cc(Br)ccc2[nH]1.O=C(O)C(F)(F)F | 100% | 98 | 60
Cc1ncc(CN2CCC(C(=O)Nc3ccc(-c4nc5ccccc5o4)cc3)CC2)s1 | 82% | 92 | 0
COc1cc2nc(N3CCC(c4ccccc4)CC3)nc(NCc3ccc(=O)[nH]c3)c2cc1OC | 100% | 58 | 12
CS(=O)(=O)Cc1ccc(Nc2nccc(-c3c(-c4cccc(NC(=O)c5c(F)cccc5F)c4)nn4ncccc34)n2)cc1 | 97% | 93 | 86
Nc1nc(N)c2nc(C3CC=CCC3)c(N)nc2n1 (configuration not stated) | 95% | 0 | 67
COc1ccc(NC(=O)Nc2ccc(-c3ccncc3)c(Cl)c2)cc1N1CCN(C)CC1 | 98% | 62 | 19
O=C(Nc1cccc(-c2cccc(-c3nc4cc(F)ccc4[nH]3)c2)c1)Nc1ccc(F)c(F)c1F | 100% | 100 | 83
Cc1cccc(-c2ccc(CNC3CCN(CC4Cn5c(=O)ccc6ccc(F)c4c65)CC3)cn2)c1.O=C(O)C(F)(F)F (configuration not stated) | 90% | 2 | 0
O=C(Nc1ccc(OC2CCN(Cc3ccccc3)C2)c(Cl)c1)c1cccs1.O=C(O)C(F)(F)F (configuration not stated) | 97% | 96 | 13
